ChEMBL document CHEMBL3988442, “University of Dundee, Small-Polar-MMV Screening Library” (2021)
For some assays here: Measured potencies and affinities stand elsewhere.

Legend:
Set-up in all cases: scale not given: direction of the effect not stated beside the values
[1] = molecular target: Protein translocase subunit SecA (Escherichia coli (strain K12)) (UniProt P10408); test: Assay to Identify E. coli SecA ATPase Inhibitors; format: functional; conditions: 30 µM
[2] = molecular target: T1, Ubiquitin-activating enzyme e1, putative (Leishmania donovani (strain BPK282A1)) (UniProt E9BSI1); test: Leishmania donovani Ubiquitin Activating Enzyme (LdE1); format: functional; conditions: 30 µM
T1 sequence (whole entry): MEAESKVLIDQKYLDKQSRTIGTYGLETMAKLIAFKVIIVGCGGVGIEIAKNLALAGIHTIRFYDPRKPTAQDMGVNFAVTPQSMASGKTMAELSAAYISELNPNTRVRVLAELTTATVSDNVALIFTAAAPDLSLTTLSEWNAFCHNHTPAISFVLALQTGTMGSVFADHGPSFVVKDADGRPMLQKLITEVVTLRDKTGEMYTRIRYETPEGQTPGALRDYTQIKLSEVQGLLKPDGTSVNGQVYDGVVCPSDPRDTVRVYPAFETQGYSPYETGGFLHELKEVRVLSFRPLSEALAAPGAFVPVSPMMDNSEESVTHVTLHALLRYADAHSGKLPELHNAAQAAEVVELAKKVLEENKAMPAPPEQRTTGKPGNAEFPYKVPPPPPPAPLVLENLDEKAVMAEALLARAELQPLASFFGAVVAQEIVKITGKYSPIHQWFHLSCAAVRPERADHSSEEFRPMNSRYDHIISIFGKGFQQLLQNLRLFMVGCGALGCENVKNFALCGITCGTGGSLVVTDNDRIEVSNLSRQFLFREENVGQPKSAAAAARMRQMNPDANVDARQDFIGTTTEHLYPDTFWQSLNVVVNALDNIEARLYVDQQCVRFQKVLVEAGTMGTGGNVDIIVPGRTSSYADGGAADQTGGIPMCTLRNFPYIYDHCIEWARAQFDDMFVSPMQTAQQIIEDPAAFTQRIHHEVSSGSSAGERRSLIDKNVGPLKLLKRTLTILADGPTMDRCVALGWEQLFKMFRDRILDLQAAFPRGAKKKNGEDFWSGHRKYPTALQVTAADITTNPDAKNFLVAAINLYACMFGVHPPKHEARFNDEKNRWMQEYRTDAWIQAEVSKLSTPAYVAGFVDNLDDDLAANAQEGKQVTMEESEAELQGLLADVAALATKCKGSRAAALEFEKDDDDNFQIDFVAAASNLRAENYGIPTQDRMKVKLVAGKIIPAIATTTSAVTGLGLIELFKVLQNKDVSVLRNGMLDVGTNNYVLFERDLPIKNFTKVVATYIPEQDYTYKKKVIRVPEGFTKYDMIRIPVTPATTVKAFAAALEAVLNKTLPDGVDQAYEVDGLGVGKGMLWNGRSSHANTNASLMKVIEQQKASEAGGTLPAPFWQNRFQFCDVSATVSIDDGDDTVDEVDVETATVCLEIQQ

[3] = molecular target: AMP-activated protein kinase, AMPK (Homo sapiens) (UniProt P54646+O43741+P54619+Q9UGJ0+Q9Y478+Q13131+Q9UGI9); test: AMP-dependent Kinase enzyme assay. An in vitro enzyme assay that detects ADP turnover that is directly proportional to AMPK activity. This uses naive AMPK that is activated during the assay with MK-8722; format: functional; conditions: 30 µM
[4] = molecular target: Sialic acid-binding Ig-like lectin 9 (Homo sapiens) (UniProt Q9Y336); test: Hs-Siglec9 ALPHAscreen SOP 20170721; conditions: 10 µM
Trypanosoma cruzi = test: Trypanosoma cruzi phosphomannomutase and mannose-1-phosphate guanylyltransferase assay; format: functional; conditions: 10 µM
[5] = molecular target: T2, Arginase-2, mitochondrial (Homo sapiens) (UniProt P78540); test: in vitro enzyme assay to detect the production of urea directly proportional to the activity of Arginase II; format: functional; conditions: 33.3 µM; note: in the data most compounds retested in dose-response had high values
T2 sequence (whole entry): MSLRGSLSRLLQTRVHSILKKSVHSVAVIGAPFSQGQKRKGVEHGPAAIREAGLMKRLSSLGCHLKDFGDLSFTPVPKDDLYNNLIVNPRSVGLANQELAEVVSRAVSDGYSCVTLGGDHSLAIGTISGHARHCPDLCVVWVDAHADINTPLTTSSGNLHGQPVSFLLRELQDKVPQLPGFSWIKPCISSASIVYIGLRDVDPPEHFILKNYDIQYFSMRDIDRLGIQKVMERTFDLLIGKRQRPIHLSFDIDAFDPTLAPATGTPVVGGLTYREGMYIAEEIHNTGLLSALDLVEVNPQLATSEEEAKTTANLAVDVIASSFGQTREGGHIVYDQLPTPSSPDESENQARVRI

[6] = molecular target: T3, Proteasome subunit beta (Trypanosoma cruzi) (UniProt O96673); test: Trypanosoma cruzi proteasome chymotrypsin-like activity (TcProtChymo) assay.; note: in the data most compounds retested in dose-response had high values; format: functional; conditions: 9.37 µM
T3 sequence (whole entry): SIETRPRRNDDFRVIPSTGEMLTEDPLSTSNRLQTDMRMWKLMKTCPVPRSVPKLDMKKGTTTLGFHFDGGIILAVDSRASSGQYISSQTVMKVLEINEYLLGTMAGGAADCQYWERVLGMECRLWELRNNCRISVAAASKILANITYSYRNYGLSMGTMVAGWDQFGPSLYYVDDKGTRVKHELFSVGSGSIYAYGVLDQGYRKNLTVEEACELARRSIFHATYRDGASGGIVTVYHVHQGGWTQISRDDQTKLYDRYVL

Homo sapiens = organism: Homo sapiens; test: To identify inhibition of the IFN signalling (Jak-Stat) pathway via expression of an eGFP reporter gene under the control of an IFN-stimulated response element (ISRE) containing MxA promoter.; format: functional; conditions: 30 µM
[7] = molecular target: T4, Tyrosyl-tRNA synthetase, putative (Trypanosoma cruzi (strain CL Brener)) (UniProt Q4DSP6); test: Trypanosoma cruzi tyrosyl tRNA synthetase (TcYRS) _High Tyrosine SOP; format: functional; conditions: 30 µM; note: in the data most compounds retested in dose-response had high values
T4 sequence (whole entry): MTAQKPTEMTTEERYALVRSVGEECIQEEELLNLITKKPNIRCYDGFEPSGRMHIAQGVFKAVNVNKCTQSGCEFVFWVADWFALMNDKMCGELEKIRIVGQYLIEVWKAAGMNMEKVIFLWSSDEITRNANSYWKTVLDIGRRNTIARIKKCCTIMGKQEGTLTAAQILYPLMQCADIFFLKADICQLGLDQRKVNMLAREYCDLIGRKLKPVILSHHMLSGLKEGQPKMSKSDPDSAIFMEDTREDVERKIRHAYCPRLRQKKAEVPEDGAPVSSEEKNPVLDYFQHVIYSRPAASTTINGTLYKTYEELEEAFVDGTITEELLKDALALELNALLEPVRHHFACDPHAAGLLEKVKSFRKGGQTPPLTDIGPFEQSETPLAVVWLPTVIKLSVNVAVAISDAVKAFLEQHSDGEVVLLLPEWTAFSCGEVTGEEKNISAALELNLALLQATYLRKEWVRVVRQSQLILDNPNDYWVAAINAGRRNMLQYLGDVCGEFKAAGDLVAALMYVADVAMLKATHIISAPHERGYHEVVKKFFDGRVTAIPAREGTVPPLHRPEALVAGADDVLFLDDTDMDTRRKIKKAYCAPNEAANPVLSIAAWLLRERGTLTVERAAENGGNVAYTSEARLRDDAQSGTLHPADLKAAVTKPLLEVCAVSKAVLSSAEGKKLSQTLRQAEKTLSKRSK

[8] = molecular target: T4, Tyrosyl-tRNA synthetase, putative (Trypanosoma cruzi (strain CL Brener)); test: Trypanosoma cruzi tyrosyl tRNA synthetase (TcYRS) SOP; format: functional; conditions: 30 µM
[9] = molecular target: Chromo domain-containing protein 1 (Saccharomyces cerevisiae (strain ATCC 204508 / S288c) (Baker's yeast)) (UniProt P32657); test: ScCHD-1 Enzyme Inhibition Assay; format: functional; conditions: 30 µM; note: in the data most compounds retested in dose-response had high values
Sequence of Chromo domain-containing protein 1 (Saccharomyces cerevisiae (strain ATCC 204508 / S288c) (Baker's yeast)) (P32657 whole entry, the tested form may be a part): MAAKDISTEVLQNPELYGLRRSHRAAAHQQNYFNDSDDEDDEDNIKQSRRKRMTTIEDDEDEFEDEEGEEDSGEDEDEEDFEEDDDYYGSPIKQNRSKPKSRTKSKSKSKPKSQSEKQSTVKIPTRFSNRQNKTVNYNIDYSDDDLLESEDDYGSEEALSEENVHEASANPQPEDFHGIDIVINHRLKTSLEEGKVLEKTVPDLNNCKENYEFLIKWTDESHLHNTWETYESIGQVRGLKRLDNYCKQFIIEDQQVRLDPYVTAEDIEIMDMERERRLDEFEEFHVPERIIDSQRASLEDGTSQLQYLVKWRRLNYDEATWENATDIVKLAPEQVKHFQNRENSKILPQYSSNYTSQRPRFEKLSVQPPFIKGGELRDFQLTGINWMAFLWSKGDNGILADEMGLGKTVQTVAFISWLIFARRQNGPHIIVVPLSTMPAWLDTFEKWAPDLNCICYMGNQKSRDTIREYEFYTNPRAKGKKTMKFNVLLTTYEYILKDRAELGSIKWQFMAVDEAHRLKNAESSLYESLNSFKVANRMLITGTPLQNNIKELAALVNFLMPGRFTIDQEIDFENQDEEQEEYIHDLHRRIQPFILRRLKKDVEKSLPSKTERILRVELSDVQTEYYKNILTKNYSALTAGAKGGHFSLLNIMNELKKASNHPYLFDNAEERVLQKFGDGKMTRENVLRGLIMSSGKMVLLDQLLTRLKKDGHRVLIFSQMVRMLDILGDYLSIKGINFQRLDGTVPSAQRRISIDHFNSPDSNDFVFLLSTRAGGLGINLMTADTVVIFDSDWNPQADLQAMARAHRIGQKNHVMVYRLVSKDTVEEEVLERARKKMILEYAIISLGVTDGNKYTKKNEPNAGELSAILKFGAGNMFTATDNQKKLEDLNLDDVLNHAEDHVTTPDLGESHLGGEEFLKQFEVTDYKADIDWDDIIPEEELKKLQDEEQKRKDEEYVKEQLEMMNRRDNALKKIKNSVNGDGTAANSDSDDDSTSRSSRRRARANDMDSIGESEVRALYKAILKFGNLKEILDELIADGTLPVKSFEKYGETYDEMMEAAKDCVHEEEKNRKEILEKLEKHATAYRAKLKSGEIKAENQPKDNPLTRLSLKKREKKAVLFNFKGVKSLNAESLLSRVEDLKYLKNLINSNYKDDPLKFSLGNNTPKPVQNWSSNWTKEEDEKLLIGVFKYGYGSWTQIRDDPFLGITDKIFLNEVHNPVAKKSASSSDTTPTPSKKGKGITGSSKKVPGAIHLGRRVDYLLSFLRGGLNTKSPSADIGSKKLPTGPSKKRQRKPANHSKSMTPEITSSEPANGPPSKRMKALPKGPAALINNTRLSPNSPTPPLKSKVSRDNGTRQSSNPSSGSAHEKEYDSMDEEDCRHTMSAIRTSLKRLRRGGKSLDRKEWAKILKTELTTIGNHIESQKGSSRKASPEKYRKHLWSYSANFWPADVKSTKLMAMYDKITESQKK

Sequence of Protein translocase subunit SecA (Escherichia coli (strain K12)) (P10408 whole entry): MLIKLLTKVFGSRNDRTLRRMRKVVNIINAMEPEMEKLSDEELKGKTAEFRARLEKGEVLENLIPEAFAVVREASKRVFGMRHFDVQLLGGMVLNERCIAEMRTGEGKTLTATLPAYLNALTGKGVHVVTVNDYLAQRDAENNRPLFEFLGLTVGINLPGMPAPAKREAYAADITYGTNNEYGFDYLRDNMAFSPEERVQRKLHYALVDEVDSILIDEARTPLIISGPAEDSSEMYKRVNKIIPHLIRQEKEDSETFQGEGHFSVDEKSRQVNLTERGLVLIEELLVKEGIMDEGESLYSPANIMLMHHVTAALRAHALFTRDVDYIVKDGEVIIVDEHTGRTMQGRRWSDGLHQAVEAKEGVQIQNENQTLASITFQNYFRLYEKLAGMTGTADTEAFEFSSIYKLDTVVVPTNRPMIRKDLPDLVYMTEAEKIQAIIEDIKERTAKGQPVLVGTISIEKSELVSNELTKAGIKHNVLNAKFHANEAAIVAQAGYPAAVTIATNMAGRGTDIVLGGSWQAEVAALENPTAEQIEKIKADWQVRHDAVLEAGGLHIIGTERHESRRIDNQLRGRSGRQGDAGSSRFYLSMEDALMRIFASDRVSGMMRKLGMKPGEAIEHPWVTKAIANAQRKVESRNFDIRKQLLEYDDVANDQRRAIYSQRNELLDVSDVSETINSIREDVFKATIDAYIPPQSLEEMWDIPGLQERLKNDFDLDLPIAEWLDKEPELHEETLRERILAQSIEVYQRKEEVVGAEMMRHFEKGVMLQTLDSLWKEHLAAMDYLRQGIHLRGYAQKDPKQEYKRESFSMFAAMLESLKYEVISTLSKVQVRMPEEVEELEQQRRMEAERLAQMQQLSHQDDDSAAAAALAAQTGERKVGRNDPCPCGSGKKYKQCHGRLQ
Sequence of Sialic acid-binding Ig-like lectin 9 (Homo sapiens) (Q9Y336 whole entry): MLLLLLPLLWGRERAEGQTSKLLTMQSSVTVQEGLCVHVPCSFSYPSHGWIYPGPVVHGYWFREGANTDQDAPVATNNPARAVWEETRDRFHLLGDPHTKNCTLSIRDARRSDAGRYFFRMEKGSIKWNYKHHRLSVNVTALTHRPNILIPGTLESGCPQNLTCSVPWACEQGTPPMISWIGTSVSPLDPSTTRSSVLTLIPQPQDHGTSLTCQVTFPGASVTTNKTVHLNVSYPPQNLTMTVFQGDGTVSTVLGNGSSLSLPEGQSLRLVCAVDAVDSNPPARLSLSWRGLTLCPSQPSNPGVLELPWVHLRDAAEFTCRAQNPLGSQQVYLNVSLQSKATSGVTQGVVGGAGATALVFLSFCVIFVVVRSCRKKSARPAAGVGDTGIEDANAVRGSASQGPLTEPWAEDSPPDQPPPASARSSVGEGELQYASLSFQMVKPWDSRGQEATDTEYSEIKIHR

Compound | Percent Effect [1] [%] | Percent Effect [2] [%] | Percent Effect [3] [%] | Percent Effect [4] [%] | Percent Effect (Trypanosoma cruzi) [%] | Percent Effect [5] [%] | Percent Effect [6] [%] | Percent Effect (Homo sapiens) [%] | Percent Effect [7] [%] | Percent Effect [8] [%] | Percent Effect [9] [%]
Cc1nc(C2CCCN(C(=O)c3cnn(C(C)(C)C)c3)C2)no1 (stereo not given) | -11.7 | 16.5 | -6.15 | -0.567 | 4.82 | -1.07 | 2.74 | -0.962 | 4.17 | 12.7 | -34.2
CN1CCCc2cc(CNC(=O)c3ccncc3)ccc21 | -3.56 | 19 | 22.6 | -0.0483 | 1.54 | -1.94 | 21.4 | 28.5 | 2.08 | 17.7 | -25.8
O=C(NC1CCN(c2snc3ccccc23)CC1)C1CCC1 | -4.68 | 16.5 | -3.67 | 3.44 | -1.74 | -1.07 | 9.43 | 21.9 | 4.17 | 20.2 | -33
CCc1nnc(CNCC2CCCN2c2cccnn2)o1 (stereo not given) | -2.1 | 0 | 0.161 | 4.6 | 2.78 | -2.4 | 5.57 | 3.42 | 8.33 | 11.1 | -4.05
COc1ccccc1CCNC(=O)CN1CCCC1c1noc(C)n1 (stereo not given) | -1.65 | 2.63 | 3.18 | 11.8 | -1.69 | 1.53 | 12.9 | 5.32 | 4.41 | 17.1 | -5.97
CCOC(=O)CNC(=O)N1CCN(c2ncccn2)CC1 | -2.75 | 7.79 | -0.383 | 6.61 | 4.03 | -13.8 | 9.65 | 14.3 | 5.38 | 13.6 | -4.38
CN(CC1(O)CCCN(c2ccccn2)C1)C(=O)Cc1ccsc1 (stereo not given) | -5.09 | 4.05 | 12 | 3.61 | -0.198 | -1.62 | -2.18 | -8.8 | 6.45 | 9.09 | 3.9
Cc1cc(C2CCCN2C(=O)NCc2cccc(F)c2)on1 (stereo not given) | -3.25 | 8 | -2.75 | 0.538 | -1.07 | 1.56 | 16.2 | 10.1 | 8.2 | 13.6 | -5.2
Cc1cc(NC(=O)c2nc(N3CCCC3)ncc2Cl)nc(C(C)C)n1 | -0.667 | 5.41 | -5.04 | -2.54 | -8.79 | 3.33 | 17.2 | 2.69 | 9.9 | 8.54 | 0.666
CCNC(=O)N1CCCCC1CCO (stereo not given) | 1.22 | 8.11 | -0.623 | 17.1 | 5.99 | 6.67 | -0.69 | -3.81 | 0.529 | 7.32 | -10.1
